# From PubChem BioAssay (Tox21)
# Inconclusive results are not listed. Values without a mark were called inactive. Activity calls are given as the source filed them. The call rests on the fitted dose curve; in most records, active means well fitted activation curve with a large enough effect in the signal ratio in the repeat runs (not every such curve was filed as active); inconclusive means weak or mixed curves, or effect the other way; inactive means flat fitted curve, though single readings scatter; the % refers to the signal ratio.
# Target: Estrogen receptor beta (Homo sapiens) (UniProt Q92731)
# Experiment: qHTS assay to identify small molecule agonists of the estrogen receptor beta (ER-beta) signaling pathway (AID 1259377)
# Conditions: ER-beta-UAS-bla HEK293T, beta-lactamase FRET ratio, 16 h; series mostly up to 92.4 µM
# From the text: U.S. Tox21 Program National Center for Advancing Translational Sciences [NCATS] NIH Chemical Genomics Center [NCGC] U.S. Environmental Protection Agency [EPA] National Institutes of Environmental Health Sciences [NIEHS] National Toxicology Program [NTP] U.S. Food and Drug Administration [FDA] Tox21 Assay Overview: Estrogen receptor (ER), a nuclear hormone receptor, plays an important role in development, metabolic homeostasis and reproduction. Two subtypes of ER, ER-alpha and ER-beta, have similar expression patterns with some uniqueness in both types. Endocrine disrupting chemicals (EDCs) and their interactions with steroid hormone receptors like ER causes disruption of normal endocrine function. To identify the compounds that activate ER signaling, an ER beta-UAS-bla GripTite cell line (Life technologies, Madison, WI, USA) containing a beta-lactamase reporter gene under the control of an Upstream Activator Sequence (UAS) was used to screen Tox21 10K compound library.
# Tox21 Assay Protocol Summary: ER-beta-UAS-bla HEK293T cells were dispensed at 2,000 cells/5 uL of assay medium containing 2% charcoal stripped FBS per well into black wall/clear-bottom 1536-well plates using a Multidrop Combi (ThermoFisher Scientific, Waltham, MA) dispenser. After the assay plates were incubated at a 37C and 5% CO2 for 6 hr, 23 nL of compounds dissolved in DMSO, positive controls or DMSO only was transferred to the assay plate by a Pintool station (Kalypsys, San Diego, CA). The plates were incubated at 37C and 5% CO2 for 16 hr. Then 1 uL of LiveBLAzerTM B/G FRET substrate was added using a BioRAPTR FRD (Flying Reagent Dispenser, Aurora Discovery, San Diego, CA). After the plates were incubated at room temperature for 2 hours, fluorescence intensity was measured by an Envision plate reader (PerkinElmer, Shelton, CT).
# On the % scale 0 is the no-effect control and ±100 the full control effect.
# Chain of Estrogen receptor beta (Homo sapiens) (Q92731 whole entry, looked up): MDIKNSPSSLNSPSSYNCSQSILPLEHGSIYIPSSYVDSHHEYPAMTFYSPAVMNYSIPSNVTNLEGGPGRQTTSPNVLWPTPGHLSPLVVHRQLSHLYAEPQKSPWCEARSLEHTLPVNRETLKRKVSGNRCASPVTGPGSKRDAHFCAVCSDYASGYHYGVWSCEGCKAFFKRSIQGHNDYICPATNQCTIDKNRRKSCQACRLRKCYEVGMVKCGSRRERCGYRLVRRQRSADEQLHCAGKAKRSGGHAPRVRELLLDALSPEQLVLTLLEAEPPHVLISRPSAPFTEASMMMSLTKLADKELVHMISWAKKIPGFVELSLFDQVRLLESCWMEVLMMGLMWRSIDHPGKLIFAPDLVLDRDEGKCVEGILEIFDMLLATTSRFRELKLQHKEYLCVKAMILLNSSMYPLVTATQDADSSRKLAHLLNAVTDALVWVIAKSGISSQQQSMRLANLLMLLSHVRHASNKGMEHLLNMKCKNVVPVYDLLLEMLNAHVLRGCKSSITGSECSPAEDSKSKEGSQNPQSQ
SMILES,outcome,activation
O=S(=O)(O)C(F)(F)F,inactive,
NC(Cc1ccc(F)cc1)C(=O)O (stereo not given),,-1.32% [at 8.39 µM]
COC(=O)c1ccc(OC)cc1,inactive,
O=C1CCCc2ccccc21,inactive,
CC1(C)S[C@@H]2[C@H](NC(=O)C(C(=O)O)c3ccccc3)C(=O)N2[C@H]1C(=O)O (stereo not given in full),inactive,
C=Cc1ccccc1,inactive,
Cc1ccsc1C(=CCCN1CCC[C@@H](C(=O)O)C1)c1sccc1C,inactive,
CCN[C@H]1CN(CCCOC)S(=O)(=O)c2sc(S(N)(=O)=O)cc21,inactive,
CCN1CC(CCN2CCOCC2)C(c2ccccc2)(c2ccccc2)C1=O (stereo not given),inactive,
COc1cc2c(cc1N)oc1ccccc12,inactive,
CCOc1ccc(NS(=O)(=O)c2ccc(N)cc2)nn1,inactive,
O=[N+]([O-])c1nccn1CO[C@@H](CO)[C@H](O)CO,inactive,
Cc1c[nH]c(=S)[nH]c1=O,inactive,
CCCCCOc1ccc(C2SC(=O)NC2=O)cc1OCC (stereo not given),inactive,
CCOC(=O)C(Br)c1ccccc1 (stereo not given),inactive,
N#CSCC(=O)O,inactive,
O=CCCc1ccccc1,inactive,
CCCCOc1cc(C(=O)NCCN(CC)CC)c2ccccc2n1,inactive,
CCCCCCCCCC/C=C/C#N,inactive,
Cc1onc(-c2ccccc2)c1C(=O)Cl,inactive,

SMILES,outcome,activation
Cc1ccc(C)c(N)c1,inactive,
Nc1cccc(S(=O)(=O)O)c1,inactive,
CCOC(=O)NCCC[Si](OCC)(OCC)OCC,inactive,
COC(=O)/C=C(/C)N,inactive,
FC(F)(F)c1ccccc1,inactive,
CC(C)c1ccccc1,inactive,
Oc1ccccc1C=NCc1ccccc1,inactive,
CNCCC(Oc1ccccc1OC)c1ccccc1 (stereo not given),inactive,
CC(C)(C)C1CCCCC1=O (stereo not given),inactive,
C=CC(C)(O)CC/C=C(\C)CCC=C(C)C (stereo not given),inactive,
COc1ccc(Nc2ccc(OC)cc2)cc1,inactive,
CC1=C2[C@H](/C=C(\C)C(=O)O)CC[C@@H](C)[C@H]2CC1,inactive,
CC(=O)O[C@H]1CC[C@@]2(C)C(=CC[C@@H]3[C@@H]2CC[C@]2(C)C(C(C)=O)=CC[C@@H]32)C1,inactive,
Cc1c(N)cccc1N,inactive,
Cc1ccc([N+](=O)[O-])c(N)c1,inactive,
FC(F)(F)C(Cl)(Cl)Cl,inactive,
CCCCCCCCCCCCCCCCOP(=O)([O-])OCC[N+](C)(C)C,inactive,
CC(C)C(=O)OCC(C)(C)C(O)C(C)C (stereo not given),inactive,
CC1(C)O[C@@H]2C[C@H]3[C@@H]4CCC5=CC(=O)CC[C@]5(C)[C@@]4(F)[C@@H](O)C[C@]3(C)[C@]2(C(=O)CCl)O1,inactive,
Cn1cnc2c(F)c(Nc3ccc(Br)cc3Cl)c(C(=O)NOCCO)cc21,inactive,
